Assay results: PubChem BioAssay (NCATS)
Records with an inconclusive call do not appear. Where a call stands in place of a potency, no number is given. Active and inactive are the calls of the source. The call rests on the fitted dose curve; in most records, active means well fitted cell-killing curve with a large enough effect; inconclusive means small, poorly fitted or top-dose-only effect; inactive means flat fitted curve, though single readings scatter.
Potency means the concentration at half of the fitted maximal effect.

Experiment: qHTS of pediatric cancer cell lines to identify multiple opportunities for drug repurposing: Primary screen for BT-37 cells (AID 1347094)
Details: BT-37 viability, CellTiter-Glo luminescence, 48 h; series mostly up to 57.3 µM
Method in brief: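 Quantitative HTS format: each compound titrated (MIPE 11 points from 0.78 nM, NPC 8 points from 0.59 nM) onto cells plated 5 hours earlier. After 48 h at 37 degrees C, CellTiter-Glo luminescence was recorded.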
For Cc1ncc([N+](=O)[O-])n1C, the Potency was “inactive”. In the case of OC1(c2ccc(Cl)cc2)CCNCC1, the Potency is reported as “inactive”. For CCCCCCCCCCCCCC[N+](C)(C)C, the Potency was 15.5 µM (active). For O=C(COCCOCCOCC(=O)Nc1c(I)cc(I)c(C(=O)O)c1I)Nc1c(I)cc(I)c(C(=O)O)c1I, the Potency was “inactive”. In the case of CC1CCCCN1CCCOC(=O)c1ccc(OC2CCCCC2)cc1 (centres undefined), the Potency is reported as “inactive”. For CCCCCCCCCCCCCCCCCCNC(=O)OC1CCN(C(=O)OC[C@H](COC(=O)N(Cc2cccc[n+]2CC)C(=O)c2ccccc2OC)OC)CC1, the Potency was 21.9 µM (active). In the case of CC[C@@]1(O)C(=O)OCc2c1cc1n(c2=O)Cc2c-1nc1ccccc1c2/C=N/OC(C)(C)C, the Potency is reported as 0.0309 µM (active). With CC[N+]1(CC)CCC(=C(c2ccccc2)c2ccccc2)C1C (centres undefined) the Potency was “inactive”. With NS(=O)(=O)c1cc(C(=O)NN2C[C@H]3[C@H]4CCC(C4)[C@H]3C2)ccc1Cl the Potency was “inactive”. In the case of Cc1ccc(CCn2c3c(c4cc(Cl)ccc42)CN(C)CC3)cn1, the Potency is reported as “inactive”. For O=C1OC2(c3ccccc31)c1cc(I)c(O)c(I)c1Oc1c2cc(I)c(O)c1I, the Potency was “inactive”. With Nc1nnnn1-c1ccccc1 the Potency was “inactive”. In the case of CCCCCCCCCCCCCCCC[n+]1ccccc1, the Potency is reported as 15.5 µM (active). With C/C(=C1\CCOC(=O)S1)N(C=O)Cc1cnc(C)nc1N the Potency was “inactive”. In the case of COc1cc(C(=O)OC(COCCC(C)C)CN2CCOCC2)cc(OC)c1OC (centres undefined), the Potency is reported as “inactive”. For Cc1oc(=O)oc1COC(=O)[C@@H]1N2C(=O)[C@@H](NC(=O)[C@H](N)c3ccccc3)[C@H]2SC1(C)C, the Potency was “inactive”. With O=C(O)Cn1cnnn1 the Potency was “inactive”. With O=C(O)C1CCC1 the Potency was “inactive”. In the case of O=C(O)c1ccc(OCCN2CCCCC2)cc1, the Potency is reported as “inactive”. In the case of CC(C)CCCC(C)NCCC(C)C (centres undefined), the Potency is reported as “inactive”. With CC(=O)OCC[N+](C)(C)C the Potency was “inactive”. For Cc1ccc(C(=O)Oc2ccc(C(O)CNC(C)(C)C)cc2OC(=O)c2ccc(C)cc2)cc1 (centres undefined), the Potency was “inactive”. For O=C1Cc2cc(Cl)ccc2N1, the Potency was “inactive”. With CCCCCCCCCCCCCCCCCCN(C)C the Potency was “inactive”. In the case of CCCCOC(=O)CCCCCCCCC(=O)OCCCC, the Potency is reported as “inactive”. For O=C(O)C(=O)Nc1cccc(-c2nn[nH]n2)c1, the Potency was “inactive”. In the case of CN1[C@@H]2CC[C@H]1CC(NC(=O)n1c(=O)[nH]c3ccccc31)C2 (some centres undefined), the Potency is reported as “inactive”. With O=C(OCCN1CCOCC1)c1cccnc1Nc1cccc(C(F)(F)F)c1 the Potency was “inactive”. In the case of C/C(=N\O)[C@@H](C)NCC(C)(C)CN[C@H](C)/C(C)=N/O, the Potency is reported as “inactive”. In the case of O=C1CCCc2c(O)cccc21, the Potency is reported as “inactive”. With Cc1nc(N)nc(N)c1-c1ccc(Cl)c(Cl)c1 the Potency was 0.55 µM (active). In the case of NC(=O)NS(=O)(=O)c1ccc(Cl)cc1, the Potency is reported as “inactive”. With CCC1=C[C@@H]2CN(C1)Cc1c([nH]c3ccccc13)[C@@](C(=O)OC)(c1cc3c(cc1OC)N(C)[C@H]1[C@@](O)(C(=O)OC)[C@H](OC(C)=O)[C@]4(CC)C=CCN5CC[C@]31[C@@H]54)C2 the Potency was 0.0276 µM (active). With CCCC(=O)O[C@]1(C(=O)CC)CC[C@H]2[C@@H]3CCC4=CC(=O)CC[C@]4(C)[C@H]3[C@@H](O)C[C@@]21C the Potency was “inactive”.
